{
  "source": "PubChem BioAssay (NCATS)",
  "key": {"[1]": {"test": "Cell Viability - LYMP2-020 (AID 986);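 for all read-outs here: plate controls were DMSO only for no effect and tetraoctylammonium bromide at 92 µM for full effect; nearly all actives have a fitted effect of over 55% in size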", "details": "series mostly up to 92.2 µM", "outline": "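Luminescent ATP signal (CellTiter-Glo, 30 min at room temperature) is the read-out after 24 h compound treatment of lymphoblastoid cells at 37 C. AC50 values come from Hill-equation fits across concentrations.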"}, "[2]": {"test": "Cell Viability - LYMP2-022 (AID 987);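 for all read-outs here: 0% = DMSO alone and full effect = tetraoctylammonium bromide at 92 µM; nearly all actives have a fitted effect of over 55% in size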", "details": "LYMP2-022 lymphoblastoid cell viability; series mostly up to 92.2 µM", "outline": "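qHTS: human lymphoblastoid cells 2500/well; 5 hr 37 C; cpd added; 24 hr 37 C; CellTiter-Glo, 30 min RT; luminescence. AC50 via Hill fit; tetraoctylammonium bromide positive ctrl.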"}, "[3]": {"test": "Cell Viability - LYMP2-024 (AID 988);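 for all read-outs here: plate controls were DMSO only for no effect and 92 µM tetraoctylammonium bromide for full effect; nearly all actives have a fitted effect of over 60% in size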", "details": "LYMP2-024 lymphoblastoid cell viability; series mostly up to 92.2 µM", "outline": "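Steps: seed 2500 cells/well, 5 hr 37 C; add compound, 24 hr 37 C; add CellTiter-Glo, 30 min room temperature; read luminescence. AC50 derived by Hill modelling of concentration-dependent ATP loss.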"}, "[4]": {"test": "Cell Viability - LYMP2-026 (AID 989); for all read-outs here: % is set by controls: 0 for no effect and ±100 for the full control effect; nearly all actives have a fitted effect of over 50% in size", "details": "LYMP2-026 lymphoblastoid cell viability, qHTS; series mostly up to 92.2 µM", "outline": "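Luminescent ATP signal (CellTiter-Glo, 30 min room temperature) measures viable lymphoblastoid cells after 24 hr compound treatment at 37 C. Decreased ATP reflects acute toxicity; AC50 values come from Hill-equation modeling.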"}, "[5]": {"test": "Cell Viability - LYMP1-002 - Assay at 24 hr (AID 993); for all read-outs here: % is set by controls: 0 for no effect and ±100 for the full control effect", "details": "LYMP1-002 lymphoblastoid cells viability; series mostly up to 92.2 µM", "outline": "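Cells plated 2500/well, 5 hr 37 C; compounds added, 24 hr 37 C; CellTiter-Glo added, 30 min RT; luminescence read. Tetraoctylammonium bromide positive control. Hill-equation AC50.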"}, "[6]": {"test": "Cell Viability - LYMP1-002 - Assay at 40 hr (AID 994);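 for all read-outs here: 0% = DMSO only and full inhibition = 92 µM tetraoctylammonium bromide; nearly all actives have a fitted effect of over 60% in size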", "details": "LYMP1-002 lymphoblastoid cell viability; series mostly up to 92.2 µM", "outline": "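Luminescent ATP signal served as the viability readout, with decreases taken as toxicity. Cells were treated with compounds across a concentration range for 40 hours at 37 C, and AC50 values came from standard Hill modeling.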"}, "[7]": {"test": "qHTS Assay for Lipid Storage Modulators (AID 1519; calls by dose curve; for activity change, negative = inhibition: % is set by controls: 0 for no effect and ±100 for the full control effect)", "details": "Drosophila S3 cells, BODIPY lipid droplet/cell ratio, laser cytometry, cells loaded with oleic acid; for activity change, negative = inhibition: at 57.5 µM (top of the series)", "outline": "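Cells seeded at 5,000 per well were treated with compounds over a concentration series and loaded with oleic acid (400 uM, as added). Lipid droplet fluorescence (488 nm excitation, 500-530 nm channel) was read by laser-scanning cytometry and normalized to 20 uM Triacsin C.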"}, "[8]": {"molecular_target": "Alpha-galactosidase A (Homo sapiens) (UniProt P06280)", "sequence (P06280 whole entry, looked up)": "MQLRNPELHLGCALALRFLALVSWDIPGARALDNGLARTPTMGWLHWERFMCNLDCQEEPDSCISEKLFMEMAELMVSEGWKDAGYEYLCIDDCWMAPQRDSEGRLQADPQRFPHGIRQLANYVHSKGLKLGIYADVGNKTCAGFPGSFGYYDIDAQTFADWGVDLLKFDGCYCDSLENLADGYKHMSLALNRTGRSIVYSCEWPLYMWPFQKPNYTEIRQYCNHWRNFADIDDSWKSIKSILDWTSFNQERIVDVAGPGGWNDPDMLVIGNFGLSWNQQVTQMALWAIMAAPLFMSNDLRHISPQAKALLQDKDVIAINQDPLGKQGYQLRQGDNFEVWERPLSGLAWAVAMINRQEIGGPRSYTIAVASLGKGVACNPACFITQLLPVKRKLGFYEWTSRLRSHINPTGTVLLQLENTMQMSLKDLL", "test": "Counterscreen for Glucocerebrosidase Inhibitors: qHTS Assay for Human alpha-Galactosidase at pH 4.5 (AID 992); note: 0% is about no effect", "details": "purified enzyme, fluorogenic substrate; series mostly up to 76.9 µM", "outline": "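Quantitative HTS: compounds tested from 0.7 nM up to 77 uM against 2 nM enzyme with 80 uM 4-MU alpha-D-galactopyranoside. The 20 min room-temperature reaction is stopped with 1M NaOH/1M glycine, pH 10.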"}, "[9]": {"molecular_target": "alpha-glucosidase (Oryza sativa, rice) (UniProt Q653V4)", "test": "Counterscreen for Glucocerebrosidase Inhibitors: qHTS Assay for Rice alpha-Glucosidase at pH 5.0 (AID 997);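 note: 0% = full activity with enzyme and -100% = basal without enzyme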", "details": "rice alpha-glucosidase enzyme activity; series mostly up to 76.9 µM", "outline": "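Rice alpha-glucosidase (4 nM final) with 400 uM 4-methylumbelliferyl-alpha-D-glucopyranoside in citrate buffer pH 5.0, 20 min at room temperature, stopped at pH 10; fluorescence 365/440 nm, compounds 0.7 nM–77 uM, AC50 from Hill fits.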"}, "[10]": {"test": "Validation of Assay for Modulators of Lamin A Splicing (AID 1459; active = well fitted curve in the direction sought with a large enough effect in the signal ratio; the % refers to the signal ratio;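 note: cells exposed to compound for two days before reading; 0% is about no effect; ratio rise marks activators and ratio drop marks inhibitors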)", "details": "Lamin A splicing dual RFP/GFP fluorescence reporter; series mostly up to 9.22 µM", "excerpt": "Hutchinson-Gilford Progeria Syndrome (HGPS) is a pediatric premature aging disease caused by a spontaneous mutation in the lamin A/C (LMNA) gene. The mutation activates a cryptic splice site in the LMNA pre-mRNA which results in production of a pre-lamin A protein that cannot be processed properly. The mutant protein accumulates in the nucleus and negatively affects numerous cellular functions. Correction of the splicing defect in HGPS patient cells using a targeted oligonucleotide (exo11) leads to reversal of the cellular disease phenotypes. […]\nBowen, W. P.; Wylie, P. G. Application of Laser-Scanning Fluorescence Microplate Cytometry in High Content Screening. […]\nHeLa cells were prepared for the assay when they were 70-90% confluent. The cells were counted and resuspended in Opti-MEM I (no phenol red; Gibco), 2% FBS, 1% penicillin/ streptomycin (Gibco) at concentration of 120 cells/uL concentration. […]\n5 uL of HeLa cells were plated in Aurora LoBase black clear bottom (cyclic-olefin polymer) 1536-well plates at a final density of 600 cells/well. […] Following incubation the plates were read on the Acumen Explorer using the 488 nm laser. […] The ratio of the total object intensity in PMT1 (500-530 nm emission; GFP) over PMT3 (575-640 nm emission; RFP) was calculated for analysis. […]"}, "[11]": {"details": "measured here: cell count channel max response"}, "[12]": {"details": "measured here: lipid channel max response"}},
  "note": "“And” between values parts separate entries of the source, which are not always exact repeats. Equal entries are not always repeated. Records with an inconclusive call do not appear. The source made the active and inactive calls. Unless noted, calls come from the whole dose curve; as a rule, active = well fitted curve in the direction sought with a large enough effect; inconclusive = small, poorly fitted or top-dose-only effect, or another doubt; inactive = no such curve, though single readings can be large; an effect the other way counts as inactive or inconclusive.",
  "data": [
    {"smiles": "CN(C)Cc1ccccc1", "values": [
      {"measurement": "outcome", "setting": "[1]", "result": "inactive"},
      {"measurement": "outcome", "setting": "[2]", "result": "inactive"},
      {"measurement": "outcome", "setting": "[3]", "result": "inactive"},
      {"measurement": "outcome", "setting": "[4]", "result": "inactive"},
      {"measurement": "outcome", "setting": "[5]", "result": "inactive"},
      {"measurement": "outcome", "setting": "[6]", "result": "inactive"}
    ]},
    {"smiles": "C1CNCCN1", "values": [
      {"measurement": "activity change, negative = inhibition", "setting": "[7]", "result": "8.66% (inactive)"},
      {"measurement": "max response", "setting": "[7]; [11]", "result": 6.29, "unit": "%"},
      {"measurement": "max response", "setting": "[7]; [12]", "result": 18.5, "unit": "%"}
    ]},
    {"smiles": "Cc1ccc(OC[C@H](O)[C@H](C)NC(C)C)c2c1CCC2", "values": [
      {"measurement": "outcome", "setting": "[8]", "result": "inactive"},
      {"measurement": "outcome", "setting": "[9]", "result": "inactive"},
      {"measurement": "activity change, negative = inhibition", "setting": "[7]", "result": "-0.878% (inactive)"},
      {"measurement": "max response", "setting": "[7]; [11]", "result": 5.72, "unit": "%"},
      {"measurement": "max response", "setting": "[7]; [12]", "result": 7.78, "unit": "%"}
    ]},
    {"smiles": "C=Cc1ccccc1", "values": [
      {"measurement": "outcome", "setting": "[3]", "result": "inactive"},
      {"measurement": "outcome", "setting": "[4]", "result": "inactive"},
      {"measurement": "outcome", "setting": "[5]", "result": "inactive"},
      {"measurement": "outcome", "setting": "[6]", "result": "inactive"}
    ]},
    {"smiles": "O=C(O)CC(O)(CC(=O)O)C(=O)O", "values": [
      {"measurement": "outcome", "setting": "[1]", "result": "inactive"},
      {"measurement": "outcome", "setting": "[2]", "result": "inactive"},
      {"measurement": "outcome", "setting": "[4]", "result": "inactive"},
      {"measurement": "outcome", "setting": "[5]", "result": "inactive"},
      {"measurement": "outcome", "setting": "[6]", "result": "inactive"},
      {"measurement": "activity change, negative = inhibition", "setting": "[7]", "result": "-0.75% (inactive)"},
      {"measurement": "max response", "setting": "[7]; [11]", "result": 14.5, "unit": "%"},
      {"measurement": "max response", "setting": "[7]; [12]", "result": 16, "unit": "%"}
    ]},
    {"smiles": "CN[C@H]1CC[C@@H](c2ccc(Cl)c(Cl)c2)c2ccccc21", "values": [
      {"measurement": "outcome", "setting": "[8]", "result": "inactive"},
      {"measurement": "outcome", "setting": "[9]", "result": "inactive"}
    ]},
    {"smiles": "COC(C)=O", "values": [
      {"measurement": "outcome", "setting": "[1]", "result": "inactive"},
      {"measurement": "outcome", "setting": "[2]", "result": "inactive"},
      {"measurement": "outcome", "setting": "[3]", "result": "inactive"},
      {"measurement": "outcome", "setting": "[4]", "result": "inactive"},
      {"measurement": "outcome", "setting": "[5]", "result": "inactive"},
      {"measurement": "outcome", "setting": "[6]", "result": "inactive"}
    ]},
    {"smiles": "NCCCC(=O)O", "values": [
      {"measurement": "outcome", "setting": "[8]", "result": "inactive"},
      {"measurement": "outcome", "setting": "[9]", "result": "inactive"},
      {"measurement": "outcome", "setting": "[10]", "result": "inactive"},
      {"measurement": "activity change, negative = inhibition", "setting": "[7]", "result": "-0.209% (inactive) and 6.45% (inactive) and 0.252% (inactive)"},
      {"measurement": "max response", "setting": "[7]; [11]", "result": "-9.18% and 2.91% and -17.1%"},
      {"measurement": "max response", "setting": "[7]; [12]", "result": "-6.14% and 11.3% and -29.6%"}
    ]},
    {"smiles": "CCCCCCCCCC(=O)O", "values": [
      {"measurement": "outcome", "setting": "[1]", "result": "inactive"},
      {"measurement": "outcome", "setting": "[2]", "result": "inactive"},
      {"measurement": "outcome", "setting": "[3]", "result": "inactive"},
      {"measurement": "outcome", "setting": "[4]", "result": "inactive"},
      {"measurement": "outcome", "setting": "[5]", "result": "inactive"},
      {"measurement": "outcome", "setting": "[6]", "result": "inactive"}
    ]},
    {"smiles": "CCCCCCCCCCCCCCCC(=O)OC/C=C(C)/C=C/C=C(C)/C=C/C1=C(C)CCCC1(C)C", "values": [
      {"measurement": "activity change, negative = inhibition", "setting": "[7]", "result": "3.99% (inactive)"},
      {"measurement": "max response", "setting": "[7]; [11]", "result": 7.5, "unit": "%"},
      {"measurement": "max response", "setting": "[7]; [12]", "result": 14, "unit": "%"}
    ]}
  ]
}
